Reference: PubChem BioAssay AID878 (University of Pittsburgh Molecular Library Screening Center, 2007)
Among all 200,000 compounds or so, about 65 (0.03%) were called active.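 The calls were made as follows: active = activation of at least 50% relative to the plate's high and low controls in the primary single-dose screen; inactive = activation below 50%.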 The list comes from a sample in which actives are over-represented; it also holds similar structures and randomly drawn compounds.

Experiment: compounds producing H2O2 with reducing agent – biochemical, NIH compound library profiling, artefact control for MLSCN library redox annotation, primary screen (AID 878);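 also: compound incubated with DTT at 0.8 mM final as the reducing agent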
Conditions: DTT-dependent redox cycling H2O2, phenol red/HRP absorbance; at 10 µM; hits give high values; 100% = 100 µM peroxide control, 0% = buffer

activation, active:
CCOC(=O)c1c(C)[nH]c2c1-c1ccccc1C(=O)C2=O 89.8%

activation, inactive:
O=C(Oc1cccc(N2C(=O)C3C4c5ccccc5C(c5ccccc54)C3C2=O)c1)c1ccco1 (configuration not stated) 0.92%
Cc1ccccc1-n1nnnc1SCCCC(=O)c1ccc(F)cc1 0.87%
Cc1ccc(OCC(=O)OC(C)CN(C)Cc2ccccc2)cc1 (configuration not stated) -0.15%
CCOC(=O)C1CCN(S(=O)(=O)c2cc(F)ccc2OC)CC1 -0.4%
C=CCNC(=S)NNC(=O)COc1c(Cl)cc(Cl)cc1Cl 0.34%
CCN1C(=O)/C(=c2\s/c(=C3\Sc4ccccc4N3C)c(=O)n2C)N(C)C1=S -0.11%
CCOC(=O)NC(=O)C(=CNc1cccc(OC)c1)C(=O)NC(=O)OCC -0.29%
COc1ccc(S(=O)(=O)N/N=C\c2ccc(OC)c(COc3ccc(C)cc3[N+](=O)[O-])c2)cc1 0.79%
CCOCCCNC(=O)C(NC(=O)c1ccc(=O)[nH]c1)c1ccc(Cl)cc1 (configuration not stated) -3.26%
COC(=O)c1ccccc1NC(=O)C1CC(=O)N(c2ccc(OC)cc2)C1 (configuration not stated) -0.76%
COc1ccc(/C=C(\C#N)C(=O)ONC2=NCCCCC2)cc1 -1.95%
O=S(=O)(c1ccc(F)cc1)N1CCN(C(=S)NCc2ccco2)CC1 -0.47%
COCCNC(=O)c1ccc(N2CCC3(CC2)OCCO3)c([N+](=O)[O-])c1 0.43%
O=C(CSc1ncn[nH]1)NCc1ccc2c(c1)OCO2 -2.24%
COc1ccccc1C(=O)Nc1ccc(OCc2nnc3c4ccccc4c(C)nn23)cc1 -0.13%
COC(=O)/C(C#N)=C/c1occc1C -0.05%
N#Cc1c(NC(=O)c2ccc(N3CCOCC3)c([N+](=O)[O-])c2)sc2c1CCCC2 0.09%
COc1ccc(C(=O)Nc2sc(C)c(C)c2CN2CCOCC2)cc1 -0.23%
CCC(=O)N(Cc1cc2ccccc2[nH]c1=O)c1ccc(OC)cc1 -0.34%
CC(C)Cn1c(N)c(C(=O)COC(=O)CN2C(=O)C3CC=CCC3C2=O)c(=O)n(C)c1=O (configuration not stated) -0.26%
CCc1cccc(OC2OC(CO)C(O)C(O)C2NC(C)=O)c1 (configuration not stated) -0.96%
COC(=O)/C=C\C(=O)Nc1cccc([N+](=O)[O-])c1 0.27%
Cc1nn(CC(=O)NCc2ccccn2)c(C)c1[N+](=O)[O-] 0.55%
CCn1c(=O)c(=O)n(CC)c2cc(S(=O)(=O)N3CCc4ccccc43)ccc21 -1.27%
COC(=O)c1ccccc1NS(=O)(=O)c1ccc2[nH]c(=O)[nH]c2c1 0.27%
CCOC(=O)C1=C(CN2CCCCCC2)NC(=O)NC1c1cccc([N+](=O)[O-])c1 (configuration not stated) -10.2%
Cc1noc(C)c1COc1ccc2ccc(=O)oc2c1 -0.19%
CCCOc1ccc(NC(=O)CC2C(=O)N(C)C(=S)N2Cc2ccc3c(c2)OCO3)cc1 (configuration not stated) -0.41%
COC(=O)C1=C(C(=O)OC)C(c2cc([N+](=O)[O-])ccc2O)c2sc(=O)[nH]c2S1 (configuration not stated) 0.35%
FC(F)(F)c1cccc(Cc2noc(CN3CCC(N4CCCCC4)CC3)n2)c1 0.44%
COc1ccc(CC(=O)N2N=C(C)CC2(O)C(F)(F)F)cc1 (configuration not stated) -0.18%
C=CCn1c(COc2ccc(F)cc2)nnc1SCC(=O)Nc1cccc(S(N)(=O)=O)c1 -0.73%
Cc1cc(CNCc2c(C(=O)N(C)Cc3ccccc3)nc3ccccn23)nn1C -1.78%
CCN(CC)c1ccc([N+](=O)[O-])cc1C(=O)O 0.13%
Cc1ccc(C)c(OCC(=O)N2CCN(C(=O)c3ccco3)CC2)c1 -0.33%
COc1ccc(CCNC(=O)C(=O)NCc2ccccc2C)cc1OC -0.24%
COc1cc(NC(=S)NCc2ccco2)c(OC)cc1Cl -0.01%
Cc1ccc(S(=O)(=O)C2C(=O)NC3(C)CC2c2ccccc2O3)cc1 (configuration not stated) 0.78%
COn1c(-c2ccc(Cl)cc2Cl)nc2ncccc21 0.53%
CC(=O)C1(C)N(O)C(C)(C)C(c2cccs2)=[N+]1[O-] (configuration not stated) 0.23%
CCN(CC)CCCNC(=O)Cn1cnc2sc(C)c(S(=O)(=O)N3CCN(c4ncccn4)CC3)c2c1=O -0.75%
Cc1cc(NC(=O)CN2C(=O)NC(CCc3ccccc3)C2=O)no1 (configuration not stated) -0.88%
CC(C)(C)C(=O)N(Cc1ccccc1)c1ccccn1 -0.82%
Cc1cc(NC(=O)CSc2nc3c(cc2C#N)CCCCC3)no1 -0.92%
COC(=O)c1c(NC(=O)CN2CCN(S(=O)(=O)c3ccccc3[N+](=O)[O-])CC2)sc2c1CCC(C)C2 (configuration not stated) 0.62%
CN(C)CCCO/N=C(\c1ccccc1)c1ccncc1 0.18%
Cc1ccc(S(=O)(=O)/N=C(/Nc2ccc3[nH]c(=O)[nH]c3c2)c2ccccc2)cc1 -0.98%
CCOc1ccc(N(CC(=O)NC2CCCCCC2)S(=O)(=O)c2c(C)[nH]c(=O)[nH]c2=O)cc1 -0.79%
COc1cc(CC(=O)N/N=C/c2ccccc2)c([N+](=O)[O-])cc1OC -0.77%
CCN(CC)C(=O)c1sc2nc(-c3ccccc3)ccc2c1N 0.13%
COc1ccc(CS(=O)/C(Cl)=C(/Cl)C(=O)Nc2ccc(OC)nc2)cc1 (configuration not stated) 0.27%
COc1cc(/C=C/C(=O)OCC(=O)NC(=O)NCc2ccccc2)ccc1OCC#N -0.39%
C/[N+]([O-])=C\c1ccc([N+](=O)[O-])o1 0.48%
CSc1ccc(/C=N\NC(=O)CC(=O)NC(C)C)cc1 -0.35%
CCOC(=O)C1=C(c2ccc(OC)cc2)C(=O)c2ccccc2C1=O 0.28%
Cc1cc(C)c(C#N)c(SCC(=O)Nc2ccccc2)n1 0.39%
CCCC1(C(=O)OCC)NC(c2ccc(N(C)C)cc2)C2C(=O)N(c3ccc4c(c3)OCCO4)C(=O)C21 (configuration not stated) 0.78%
CN(C)c1ccc(-n2cccc2/C=N/n2cnnc2)cc1 -0.65%
CCN1CCN(CC(=O)c2cc(OC)c(OC)c(OC)c2)CC1 -2.87%
CC(CC(=O)O)CC(=O)NNC(=O)c1cccc(Br)c1 (configuration not stated) 0.78%
O=C(N/N=C1\CCSC1)c1cc(Cl)ccc1O -0.43%
O=C(CN1CCCCCC1)Nc1ccc(Br)cc1Br 0.33%
CCc1c(O)cc2n(c1=O)-c1ccccc1C2(C)C 0.55%
COc1ccc(OC)c(NC(=O)CN(Cc2ccc(Cl)cc2)S(C)(=O)=O)c1 -0.61%
CO/N=C/CC(=O)c1ccc(OC)cc1 -0.35%
O=C(Nc1cccc(S(=O)(=O)N2CCCCC2)c1)c1ccc2c(c1)OCO2 -0.11%
O=C(Nc1cccc(C(F)(F)F)c1)c1ccc(N2CCNCC2)c([N+](=O)[O-])c1 2.54%
CCOC(=O)c1c(C)[nH]c(=S)c(C#N)c1-c1ccccc1 -0.47%
Cc1ccc(CNC(=O)COc2ccc3c(c2)CCC3)cc1 -0.27%
O=C(N/N=C/c1ccco1)c1ccc(C(=O)N/N=C/c2ccco2)o1 -0.77%
O=C(COC(=O)c1ccc(F)cc1)Nc1nc2ccc([N+](=O)[O-])cc2s1 -0.91%
COc1ccc(/C=C/C(=O)c2ccc(NS(=O)(=O)c3ccc(C)cc3)cc2)cc1O 0.57%
O=C(/C=C/c1cccc([N+](=O)[O-])c1)NCCSCc1ccco1 -0.1%
C=CCN(Cc1nc(-c2cc(OC)c3c(c2)OCO3)oc1C)C1CCS(=O)(=O)C1 (configuration not stated) -0.18%
O=c1c2ccccc2c(-c2ccccc2)nn1-c1ccccn1 -0.18%
CCC1=NN(C(=O)Cc2ccc([N+](=O)[O-])cc2)C(O)(c2ccc(Br)cc2)C1 (configuration not stated) 0.2%
COCCCn1c(SCC(=O)Nc2ccccc2)nnc1-c1ccncc1 0.72%
CCc1nnc(NC(=O)C2CC(=O)N(c3ccc4c(c3)OCCO4)C2)s1 (configuration not stated) 0.21%
CCOC(=O)c1c(N)nn(C(=O)c2ccccc2)c1-c1ccccc1 -2.05%
COC(=O)c1c(C)[nH]c(C(=O)/C=C/c2ccc(Cl)cc2)c1C 0.44%
CCOCCCNC(=O)C(=O)NCCCOCC -0.48%
COCCn1c(C)cc(C(=O)COC(=O)/C=C/c2cccc(OC)c2)c1C 0.06%
CCC(=O)/C(=C(/O)c1ccccc1)c1nc2ccccc2[nH]1 -0.31%
CCC1CCCCN1C(=O)CSc1nc(C)cc(C)n1 (configuration not stated) -1.65%
Cc1ccc(-c2cc(=O)c3ccc(Cl)cc3[nH]2)cc1 -1.26%
COc1ccc2nc(Nc3nc(-c4ccncc4)cs3)sc2c1 -0.22%
CC1Cc2ccccc2N1S(=O)(=O)c1c(N)n(C)c(=O)n(C)c1=O (configuration not stated) -1.16%
COc1ccc(Cl)cc1-n1c(C)cc(C(=O)OCC(=O)N2CC(=O)Nc3ccccc32)c1C 0.04%
Cc1ccc(C(C)(C)C)c(OCCCCN2CCCC2)c1 0.04%
O=C(CSc1nc2ccccc2[nH]1)Nc1nc(-c2ccccc2)c(-c2ccccc2)o1 0.41%
O=C1c2cccc3c([N+](=O)[O-])ccc(c23)C(=O)N1CC1CCCO1 (configuration not stated) -0.67%
